Source: ChEMBL document CHEMBL3433997, “St. Jude Leishmania screening dataset” (2016)

Tests used:
Assay type in all cases: functional
[1] = target: Solute carrier family 2, facilitated glucose transporter member 1 (Homo sapiens) (UniProt P11166); experiment: ST_JUDE_LEISH: Cytotoxicity at 2uM final concentration against transgenic Leishmania Mexicana promastigotes LmGLUT1 that are glucose transport deficient and complemented with the human glucose transporter GLUT1. Activity is measured by DNA content using SYBR green in vitro
Chain of Solute carrier family 2, facilitated glucose transporter member 1 (Homo sapiens) (P11166 whole entry): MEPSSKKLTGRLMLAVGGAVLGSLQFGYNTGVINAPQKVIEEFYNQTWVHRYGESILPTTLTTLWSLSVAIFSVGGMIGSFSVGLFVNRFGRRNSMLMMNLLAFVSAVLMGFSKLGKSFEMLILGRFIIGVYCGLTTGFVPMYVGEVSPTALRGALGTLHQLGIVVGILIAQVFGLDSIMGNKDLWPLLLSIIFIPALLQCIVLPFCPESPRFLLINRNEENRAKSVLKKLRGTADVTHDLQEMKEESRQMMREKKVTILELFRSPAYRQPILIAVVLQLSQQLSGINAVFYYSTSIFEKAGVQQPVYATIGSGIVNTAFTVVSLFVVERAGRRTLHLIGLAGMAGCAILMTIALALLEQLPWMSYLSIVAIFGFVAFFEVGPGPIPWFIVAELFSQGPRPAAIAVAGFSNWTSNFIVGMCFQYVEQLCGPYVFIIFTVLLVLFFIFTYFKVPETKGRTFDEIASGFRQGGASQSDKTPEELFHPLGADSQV

[2] = target: Hexose transporter 1 (Plasmodium falciparum) (UniProt O97467); experiment: ST_JUDE_LEISH: Cytotoxicity at 2uM final concentration against transgenic Leishmania Mexicana promastigotes LmPfHT that are glucose transport deficient and complemented with the Plasmodium falciparum hexose transporter. Activity is measured by DNA content using SYBR green in vitro
[3] = target: Glucose transporter (Leishmania mexicana) (UniProt O61059); experiment: ST_JUDE_LEISH: Cytotoxicity at 2uM final concentration against transgenic Leishmania Mexicana promastigotes LmGT2 that are glucose transport deficient and complemented with the L. Mexicana glucose transporter 2. Activity is measured by DNA content using SYBR green in vitro

Row | Compound | inhibition [1] [%] | inhibition [2] [%] | inhibition [3] [%]
1 | COc1cc2ncnc(Nc3ccc(OCc4ccccc4)c(C(F)(F)F)c3)c2cc1OC | 1.67 | 0.75 | 0.32
2 | CN1CCN(c2ccc(Nc3c(C(N)=O)cnc4cc(-c5ccoc5)ccc34)cc2C(F)(F)F)CC1 | 2.31 | 2.21 | 2.01
3 | O=C(Nc1cccc(-c2cc(-c3c(Cl)cccc3Cl)no2)c1)c1cnc2ccccc2c1 | 11.8 | 9.35 | 6.2
4 | Cc1cc(C2CCN(CCCCNC(=O)c3ccc(NC(=O)c4ccc(Cl)cc4)cc3)CC2)c(C)cc1OC(C)C | -1.59 | -1.19 | -1.68
5 | c1ccc2[nH]c(-c3ccc(-c4ccc(CN5CCN(c6ccncc6)CC5)cc4)cc3)nc2c1 | 21.3 | 15.4 | 6.31
6 | Cc1cc(N[C@@H](Cc2ccccc2)C(=O)NCCOc2ccccc2)nc(NCc2ccccc2C)n1 | 7.28 | 7.01 | 4.21
7 | CN1CCCN(c2ccnc3cc4c(cc23)N(C(=O)c2ccc(Cl)cc2)CC4)CC1 | 13.4 | 12.5 | 16.1
8 | COc1ccc(CN2CCC(NCc3ccc(C(F)(F)F)cc3)CC2)cc1 | 19.2 | 14.1 | 14
9 | c1ccc(CN2CCC(NCc3ccc(-c4ccc(CNCc5cccnc5)cn4)cc3)CC2)cc1 | 3.27 | 2.84 | 3.77
10 | CCCCOP(=O)(COc1ccc(CCN(CC(O)COc2cccc3[nH]c4ccccc4c23)CC(O)COc2cccc3[nH]c4ccccc4c23)cc1)C1CCCCC1 (configuration not stated) | 3.64 | 0.57 | 0.82
11 | CCN(CCCN1CCCCC1)c1cc(C)nc(Nc2cccc(C(F)(F)F)c2C)n1 | -0.36 | 1.74 | 0.96
12 | Cn1ccnc1CNC(=O)c1ccc(-c2cccc(-c3nc4cc(C(F)(F)F)ccc4[nH]3)c2)cc1 | 1.73 | 0.7 | 0.2
13 | O=C(NC1CCN(Cc2ccccc2)CC1)c1ccc(-c2nc3cc(Cl)c(F)cc3[nH]2)cc1 | 1.14 | 0.15 | 2.45
14 | Cc1ccc(C)c(Cn2ccc3nc(Cl)nc(Cl)c32)c1 | 7.99 | 5.11 | 0.45
15 | CCc1cn(CC(=O)N(CCOc2ccc(-c3ccc(C(F)(F)F)cc3)cc2)CCN(CC)CC)c(SCc2ccc(F)cc2)nc1=O | 0.38 | 0.65 | -0.06
16 | Cc1ccc(Nc2nc3cc(N(C)c4ccnc(Nc5cccc(CCS(C)(=O)=O)c5)n4)ccc3n2C)cc1 | 3.07 | 7.25 | 3.82
17 | CCCCCc1ccc(NC(=O)Nc2ccc(Cn3ncc(N4CCCNCC4)c(Cl)c3=O)cc2)cc1 | -1.1 | -1.27 | 0.47
18 | Cc1ccc2c(=NN=Cc3cccc(F)c3)cc(C)[nH]c2c1 | 7.16 | 7.52 | 6.18
19 | CCCOc1cccc(C(=O)N[C@@H](Cc2ccccc2)[C@H](O)CNCc2ccccc2OC)c1 | 3.73 | 2.98 | 4.75
20 | OC(CNCCCCCCNCC(O)c1ccc(Cl)c(Cl)c1)c1ccc(Cl)c(Cl)c1 (configuration not stated) | 3.81 | 4.69 | 3.55
21 | Cc1cc(F)ccc1-c1nc(NCC(O)CNCCc2ccccc2)nc2c1ccc(=O)n2-c1c(F)cccc1F (configuration not stated) | 5.26 | 4.59 | 6.47
22 | CCNc1cc(C)nc(Nc2ccc(C)cc2)n1 | 25.8 | 7.92 | 5.86
23 | COc1ccc(CNc2nc(NCc3ccc(C(F)(F)F)cc3)c3cc(OC)c(OC)cc3n2)cc1OC | 20.1 | 19.9 | 14.3
24 | CC(C)Nc1cc(C(=O)N[C@@H](Cc2ccccc2)[C@H](O)CNC(C)(C)c2cccc(C(F)(F)F)c2)cc(N2CCCCS2(=O)=O)c1 | 1.42 | 2.46 | 0.9
25 | O=C(Nc1ccc(Br)c(Cl)c1)c1cc([N+](=O)[O-])cc2cn[nH]c12 | -0.11 | -0.77 | 1.08
26 | Cc1ccc2[nH]c(-c3ccccc3Nc3ccnc4cc(-c5nccs5)ccc34)nc2c1 | 1.04 | 4.44 | 1.35
27 | CN1CCC(N(Cc2ccc(-c3ccc(Cl)cc3)cc2)C(=O)Cn2c(CCc3cccc(F)c3F)cc(=O)c3ccccc32)CC1 | 8.97 | 3.73 | 8.07

Row | Compound | inhibition [1] [%] | inhibition [2] [%] | inhibition [3] [%]
28 | Brc1ccccc1CNc1ccnc(NCCn2ccnc2)n1 | -0.91 | 0.05 | 0.03
29 | CCN(CC)S(=O)(=O)n1ncc2c3c(N)nc(N)nc3ccc21 | -2.64 | 0.17 | -2.31
30 | CN1CC[C@@H](Oc2cc(Nc3nc(-c4ccc(C#N)cc4)cs3)ccc2Cl)C1 | 5.3 | 5.47 | 4.06
31 | COc1cc2nc(NCCn3nc(C)cc3C)nc(NCCc3ccccc3)c2cc1OC | -0.49 | 5.15 | 1.08
32 | CC(C)N(CCOc1ccc2c(c1)N(C(=O)Nc1ccc(Cl)c(Cl)c1)CC2)C(C)C | -0.91 | 0.27 | -4.18
33 | Cc1cc(C(=O)N[C@H]2CCN(Cc3ccc(OCCCN(C)C)cc3)C2)ccc1Br | 0.17 | 0.95 | 1.98
34 | O=C(Nc1cccc(-c2ccc(-c3nc4cc(C(F)(F)F)ccc4[nH]3)cc2)c1)c1csnn1 | 5.44 | 8 | 0.51
35 | COc1ccc(-c2cccc(NC(=O)c3ccc(F)cc3)c2)cc1CNC(C)C | 1.85 | 3.31 | 3.19
36 | Cc1[nH]c2ccccc2c1C1CCN(CCCCNC(=O)c2ccc(-c3ccc(C#N)cc3)cc2)CC1 | 11.2 | 9.94 | 10.3
37 | COc1ccc(Nc2nccc(N3CCC(NC(=O)Nc4cc(C)ccc4C)C3)n2)cc1 (configuration not stated) | 10.3 | 7.52 | 9.76
38 | O=C(Nc1cccc(CN2CCN(C(=O)c3cccc(F)c3)CC2)c1)c1ccco1 | 2.27 | 2.31 | 0.61
39 | CCCCN(Cc1cc(Cl)c(OCC)c(OC)c1)c1ccc(C(O)(C(F)(F)F)C(F)(F)F)cc1 | -0.54 | -0.97 | -2.65
40 | N#Cc1c(-c2ccccc2)cn2c1[nH]c(=O)c1ccccc12 | -1.7 | 2.37 | 1.89
41 | CN(C)S(=O)(=O)c1ccc(Nc2nc(NCCC3C=NC=N3)nc3cc[nH]c(=O)c23)cc1 (configuration not stated) | 4.88 | 5.35 | 4.93
42 | COc1ccc2[nH]ccc(=NN=Cc3ccccc3Cl)c2c1 | 7.36 | 12.6 | 2.03
43 | Cc1cccc2nc(-c3ccc(-c4ccc(NC(=O)Nc5ccc(Cl)cc5)cc4)s3)[nH]c12 | 1.01 | 1.2 | 0.32
44 | CCCc1cc2c3c(N)nc(N)nc3ccc2n1CC | 6.73 | 8.39 | 4.29
45 | CCCCc1cc(NCC)nc(Nc2cccc(OC)c2)n1 | 38.6 | 27 | 19.1
46 | CCNc1cc(C(=O)N[C@@H](Cc2ccccc2)[C@H](O)CNC2(CC(C)C)CC2)cc(N2CCCCS2(=O)=O)c1 | -1.54 | 4.02 | -0.34
47 | CCCCCOc1ccc(C(O)C(CN2CCCCC2)c2ccccc2)cc1 (configuration not stated) | 5.64 | 4.91 | 5.39
48 | CCc1sc(-c2cc(Cl)ccc2OC)nc1C(=O)NCCN1CCCCC1 | 4.48 | 4.06 | 4.96
49 | O=S(=O)(Nc1cc2c(cc1O)CCN(C1CCC1)CC2)c1ccc(Oc2ccc(F)cc2)cc1 | 2.05 | 1.02 | 0.51
50 | O=C(Cc1cccc2ccccc12)N1CCc2cc3nccc(N4CCN5CCC[C@H]5C4)c3cc21 | 8.63 | 7.78 | 10
51 | COc1csc2cc(Br)ccc12 | 1.01 | 1.16 | 0.18
52 | COc1ccccc1COc1c(C)nc(N)nc1N | -1.13 | -0.61 | -1.06
53 | O=C(N[C@@H](Cc1ccccc1)C(=O)O)c1cc(-c2ccc(F)cc2)no1.O=C(N[C@@H](Cc1ccccc1)C(=O)O)c1conc1-c1ccc(F)cc1 | 9.87 | 6.76 | 6.74
54 | O=C(Cc1c[nH]cn1)Nc1cccc(-c2ccc(-c3nc4cc(C(F)(F)F)ccc4[nH]3)s2)c1 | -5.22 | -3.59 | -0.81
